The values below come from PubChem BioAssay (EPA / NIEHS).

Molecules are shown by their SMILES. More than one record can exist for a structure, and the calls need not agree. The source made the active and inactive calls. Rule for the calls: active = hit-call score of the fitted dose curve at least 0.9, where 1 is the maximum; inactive = score below 0.9.

Read-out in test [1]: Urokinase-type plasminogen activator receptor (uPAR), PLAUR (gene 5329)
Nature of the test: BSK_4H_uPAR: BioMAP Diversity Plus: 4H Assay for Urokinase-type plasminogen activator receptor (uPAR) Biomarker Activity (AID 2283030). To be noted: primary human endothelial cells (HUVEC); actives raise or lower the signal. In a few lines:
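Endpoint derived via bidirectional curve fitting against DMSO baseline; readout was ELISA detection of uPAR on umbilical vein endothelial cells at 24 h post-treatment, with SRB-stained parallel cultures assessing cytotoxicity.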

Read-out in test [2]: Vascular endothelial growth factor receptor 2 (Homo sapiens) (UniProt P35968)
In words: BSK_4H_VEGFRII: BioMAP Diversity Plus: 4H Assay for Vascular endothelial growth factor receptor 2 (VEGFR2) Biomarker Activity (AID 2283031). As to conditions: primary human endothelial cells (HUVEC); actives raise or lower the signal. In a few lines: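 In this multiplexed HUVEC system, biomarker ELISA was performed after 24 h chemical exposure. Parallel SRB staining (TCA fixation, 560 nm) tracked cytotoxicity; DMSO served as baseline.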

Read-out in test [3]: Human Leukocyte Antigen - DR isotype (HLADR), HLA-DRA (gene 3122)
Nature of the test: BSK_BE3C_HLADR: BioMAP Diversity Plus: BE3C Assay for Human Leukocyte Antigen - DR isotype (HLADR) Biomarker Activity (AID 2283032). To be noted: primary human bronchial epithelial cells; actives raise or lower the signal. The essentials: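 ELISA read-out of HLA-DR on human lung bronchial epithelial primary cells, measured 24 h post-dosing. Both increases and decreases were scored relative to DMSO vehicle.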

Read-out in test [4]: Vascular cell adhesion molecule 1 (VCAM1), VCAM1 (gene 7412)
Nature of the test: BSK_4H_VCAM1: BioMAP Diversity Plus: 4H Assay for Vascular cell adhesion molecule 1 (VCAM1) Biomarker Activity (AID 2283033).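 For outcome: cell-surface VCAM-1 protein measured by ELISA.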 As to conditions: primary human endothelial cells (HUVEC); actives raise or lower the signal. The essentials: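 ELISA read-out of VCAM-1 on human umbilical vein endothelium 24 hours after chemical dosing; gain or loss of signal was fitted relative to DMSO, with sulforhodamine B staining of parallel cultures flagging overt cytotoxicity.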

Read-out in test [5]: Interferon-gamma inducible Protein 10 (IP10), CXCL10 (gene 3627)
Nature of the test: BSK_BE3C_IP10: BioMAP Diversity Plus: BE3C Assay for Interferon-gamma inducible Protein 10 (IP10) Biomarker Activity (AID 2283034). As to conditions: primary human bronchial epithelial cells; actives raise or lower the signal. In a few lines:
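Chemical is dosed onto human lung bronchial epithelial primary cells, cultures are incubated 24 h, and IP-10 is then quantified by ELISA. Gain or loss of signal is fitted in both directions relative to DMSO.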

Read-out in test [6]: Monokine induced gamma interferon (MIG), CXCL9 (gene 4283)
In words: BSK_BE3C_MIG: BioMAP Diversity Plus: BE3C Assay for Monokine induced gamma interferon (MIG) Biomarker Activity (AID 2283035).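 Note: MIG protein measured by ELISA in BE3C cultures after 24 h of dosing.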 As to conditions: primary human bronchial epithelial cells; actives raise or lower the signal. In a few lines:
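MIG level was determined by ELISA after 24 h chemical treatment of primary human bronchial epithelial cells. Values were fitted bidirectionally with DMSO as the negative control and activity baseline.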

Read-out in test [7]: Transforming growth factor beta 1 (TGFb1), TGFB1 (gene 7040)
In words: BSK_BE3C_TGFb1: BioMAP Diversity Plus: BE3C Assay for Transforming growth factor beta 1 (TGFb1) Biomarker Activity (AID 2283036;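 note: TGF-b1 protein level measured by ELISA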). To be noted: primary human bronchial epithelial cells; actives raise or lower the signal. In a few lines:
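Primary human lung bronchial epithelial cells; compound exposure 24 h; TGF-b1 by ELISA; bidirectional fit, DMSO baseline. Parallel SRB total-protein staining for cytotoxicity.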

Read-out in test [8]: Plasminogen activator inhibitor-1 (PAI1), SERPINE1 (gene 5054)
Nature of the test: BSK_BE3C_PAI1: BioMAP Diversity Plus: BE3C Assay for Plasminogen activator inhibitor-1 (PAI1) Biomarker Activity (AID 2283037). As to conditions: primary human bronchial epithelial cells; actives raise or lower the signal. In a few lines: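 Primary human lung bronchial epithelial cells; chemical dosing; 24 h; PAI-1 measured by ELISA; bidirectional fit referenced to DMSO as negative control.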

Read-out in test [9]: urokinase plasminogen activator (uPA), PLAU (gene 5328)
In words: BSK_BE3C_uPA: BioMAP Diversity Plus: BE3C Assay for urokinase plasminogen activator (uPA) Biomarker Activity (AID 2283038).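 For outcome: uPA protein level quantified by ELISA in cell cultures; uPA read one day after compound addition.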 As to conditions: primary human bronchial epithelial cells; actives raise or lower the signal. In a few lines:
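Using confluent primary human lung bronchial epithelial cultures, we dosed chemicals, waited 24 h, then ran a uPA ELISA, fitting bidirectionally against DMSO.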

Read-out in test [10]: Urokinase-type plasminogen activator receptor (uPAR), PLAUR (gene 5329)
In words: BSK_BE3C_uPAR: BioMAP Diversity Plus: BE3C Assay for Urokinase-type plasminogen activator receptor (uPAR) Biomarker Activity (AID 2283039).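 Note: uPAR protein level measured by ELISA on the cells; cells exposed to compound for one day before measurement.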 To be noted: primary human bronchial epithelial cells; actives raise or lower the signal. The essentials: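 Human bronchial epithelial primary cells; chemical exposure 24 h; uPAR by ELISA; bidirectional fit vs DMSO control.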

Read-out in test [11]: Interleukin-6 (IL6), IL6 (gene 3569)
Nature of the test: BSK_CASM3C_IL6: BioMAP Diversity Plus: CASM3C Assay for Interleukin-6 (IL6) Biomarker Activity for (AID 2283040). As to conditions: primary human coronary artery smooth muscle cells; actives raise or lower the signal.

Read-out in test [12]: Tissue plasminogen activator (tPA), PLAT (gene 5327)
In words: BSK_BE3C_tPA: BioMAP Diversity Plus: BE3C Assay for Tissue plasminogen activator (tPA) Biomarker Activity (AID 2283041).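 For outcome: tPA level quantified by ELISA one day after compound addition.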 As to conditions: primary human bronchial epithelial cells; actives raise or lower the signal. The essentials:
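Primary human lung bronchial epithelial cultures receive test chemical; after 24 h, tPA is quantified by ELISA, and gain or loss of signal is fitted bidirectionally relative to DMSO baseline.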

Read-out in test [13]: Interleukin-8 (IL8), CXCL8 (gene 3576)
In words: BSK_CASM3C_IL8: BioMAP Diversity Plus: CASM3C Assay for Interleukin-8 (IL8) Biomarker Activity (AID 2283042).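 Note: IL-8 protein level quantified by ELISA.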 As to conditions: primary human coronary artery smooth muscle cells; actives raise or lower the signal.

Read-out in test [14]: Human Leukocyte Antigen - DR isotype (HLADR), HLA-DRA (gene 3122)
Nature of the test: BSK_CASM3C_HLADR: BioMAP Diversity Plus: CASM3C Assay for Human Leukocyte Antigen - DR isotype (HLADR) Biomarker Activity (AID 2283043).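 Note: cell-surface HLA-DR protein level quantified by ELISA.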 To be noted: primary human coronary artery smooth muscle cells; actives raise or lower the signal.

Read-out in test [15]: Macrophage colony-stimulating factor (MCSF), CSF1 (gene 1435)
In words: BSK_CASM3C_MCSF: BioMAP Diversity Plus: CASM3C Assay for Macrophage colony-stimulating factor (MCSF) Biomarker Activity (AID 2283044).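 Note: M-CSF protein amount quantified by ELISA after 24 h exposure.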 To be noted: primary human coronary artery smooth muscle cells; actives raise or lower the signal.

Read-out in test [16]: Low-density lipoprotein receptor (LDLR), LDLR (gene 3949)
Nature of the test: BSK_CASM3C_LDLR: BioMAP Diversity Plus: CASM3C Assay for Low-density lipoprotein receptor (LDLR) Biomarker Activity (AID 2283045).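 Note: LDLR protein level on the cell surface quantified by ELISA.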 To be noted: primary human coronary artery smooth muscle cells; actives raise or lower the signal.

Read-out in test [17]: Monocyte Chemoattractant Protein-1 (MCP1), CCL2 (gene 6347)
Nature of the test: BSK_CASM3C_MCP1: BioMAP Diversity Plus: CASM3C Assay for Monocyte Chemoattractant Protein-1 (MCP1) Biomarker Activity (AID 2283046).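 Note: MCP-1 level quantified by ELISA 24 h after dosing.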 To be noted: primary human coronary artery smooth muscle cells; actives raise or lower the signal.

A short description of test [18]: BSK_CASM3C_Proliferation: Cell Proliferation Assessment in the BioMAP Diversity Plus: CASM3C Assay (AID 2283047).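 Note: sulforhodamine B total protein stain as relative cell number at 560 nm; sub-confluent cells exposed 48 h before staining; fitted both ways against DMSO so gain or loss of cell number.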 To be noted: primary human coronary artery smooth muscle cells.
Read-out in test [19]: Monokine induced gamma interferon (MIG), CXCL9 (gene 4283)
Nature of the test: BSK_CASM3C_MIG: BioMAP Diversity Plus: CASM3C Assay for Monokine induced gamma interferon (MIG) Biomarker Activity (AID 2283048).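 Note: MIG protein level measured by ELISA.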 As to conditions: primary human coronary artery smooth muscle cells; actives raise or lower the signal.

Read-out in test [20]: serum amyloid A (SAA), SAA1 (gene 6288)
Nature of the test: BSK_CASM3C_SAA: BioMAP Diversity Plus: CASM3C Assay for serum amyloid A (SAA) Biomarker Activity (AID 2283049).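 Note: SAA protein level quantified by ELISA.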 As to conditions: primary human coronary artery smooth muscle cells; actives raise or lower the signal.

`CCOP(=S)(S)OCC`: the outcome in test [1], in test [2], in test [3], in test [4], in test [5] and in [6] was inactive. Moreover, the outcome in test [7], in [8], in test [9], in [10], in test [11] and in [12] was inactive. Besides, the result in test [13], in [14], in test [15], in test [16], in [17] and in test [18] was inactive. Moreover, the outcome in [19] and in [20] was inactive.

In the case of `NC(=O)C(F)(F)C(F)(F)F`, the result in test [1], in test [2], in test [3], in test [4], in [5] and in [6] was inactive. The outcome in [8], in test [9], in test [10], in [11], in test [12] and in test [13] was inactive. In addition, the result in [14], in [15], in [16], in test [17], in [18] and in test [19] was inactive. Moreover, in [20], the outcome was inactive.

As to `O=C(O)C(F)(F)OC(F)(F)C(F)(F)OC(F)(F)F`, the result in test [1], in test [2], in [3], in test [4], in test [5] and in test [6] was inactive. Also, the outcome in [8], in [9], in test [10], in test [11], in [12] and in test [13] was inactive. Also, the result in test [14], in test [15], in test [16], in [17], in test [18] and in test [19] was inactive. In addition, in [20], the outcome was inactive. For the same molecule, the half-maximal activity concentration (AC50) is 1.42 µM (active) in test [9], 1.03 µM (active) in [17] and 1.17 µM (active) in test [19].

For `CC(O)C(F)(F)C(F)(F)F` (configuration not stated), the result in test [1], in [2], in [3], in [4], in [5] and in test [6] was inactive. For the same molecule, the outcome in [8], in [9], in test [10], in [11], in test [12] and in [13] was inactive. Also, the outcome in [14], in test [15], in test [16], in test [17], in [18] and in test [19] was inactive. The result in test [20] was inactive.

On to `c1ccc(OP(Oc2ccccc2)Oc2ccccc2)cc1`, for which the result in test [1], in test [2], in test [4], in test [5], in test [6] and in test [7] was inactive. Moreover, the outcome in test [8], in [9], in [10], in test [11], in test [12] and in [13] was inactive. For the same molecule, the result in [14], in test [15], in [16], in [17], in [18] and in test [19] was inactive. For the same molecule, the outcome in test [20] was inactive.

With `CCOP(=S)(OCC)SCSCC`, the outcome in test [1], in [2], in [4], in [5], in test [6] and in [7] was inactive. Moreover, the outcome in test [8], in test [9], in [10], in test [11], in [12] and in test [13] was inactive. Besides, the result in test [14], in [15], in test [16], in test [17], in test [18] and in [19] was inactive. The outcome in [20] was inactive.

As for `CCOP(=S)(Oc1ccc([N+](=O)[O-])cc1)c1ccccc1` (configuration not stated), the outcome in test [1], in [2], in test [5], in test [6], in [7] and in test [8] was inactive. The result in [9], in [10], in test [11], in test [13], in test [15] and in test [17] was inactive. Also, the result in test [19] and in test [20] was inactive. Besides, the AC50 is 8.86 µM (active) in test [4]; 2.17 µM (active) in test [12]; 14.2 µM (active) in test [14]; 20 µM (active) in test [16]; 20 µM (active) in [18].

For orientation: AC50 means the concentration at which the activity in the assay is half-maximal.
